# Reference: the supplement of paper PMC10849652
# Targets with a hit are over-represented here; the source holds about 7,900 in all. About 0.6% of all pairs of compound and target were hits. Values without a mark were called inactive.
# Columns and labels:
# Assay in all cases: log2 fold change, soluble protein after heating vs DMSO (PISA); higher = thermal stabilisation; K562 cells, 10 uM, 30 min; active = over 0.2 and 3.5 SD of the protein, either way, in both replicates (recomputed)
# bafetinib = compound: Cc1ccc(NC(=O)c2ccc(CN3CC[C@H](N(C)C)C3)c(C(F)(F)F)c2)cc1Nc1nccc(-c2cncnc2)n1 [bafetinib]
# Method in brief: (§1)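 Soluble protein was defined as the supernatant after 21,000xg for 90 min. It came from K562 cells at 2×10^6 cells/mL given 10 μM compound for 30 min, heated in aliquots for 3 min across 48°C-58°C, pooled, and extracted in PBS with 0.5% NP-40 at 4°C, and was quantified by TMTpro 16plex LC-MS/MS with equalised channel sums. Thermal stability against control samples, from duplicates, is reported as log2 fold change.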
# [1] = compound: Cc1cccc(CC(=O)N2CCc3c2ccc(-c2cn(C)c4ncnc(N)c24)c3F)n1
# Method in brief: as §1
# nilotinib = compound: Cc1cn(-c2cc(NC(=O)c3ccc(C)c(Nc4nccc(-c5cccnc5)n4)c3)cc(C(F)(F)F)c2)cn1 [nilotinib]
# Method in brief: as §1
# [2] = compound: Cc1nc(Nc2n[nH]c3c2CN(C(=O)N[C@H](CN(C)C)c2ccccc2)C3(C)C)c2sccc2n1
# Method in brief: as §1
# dasatinib = compound: Cc1nc(Nc2ncc(C(=O)Nc3c(C)cccc3Cl)s2)cc(N2CCN(CCO)CC2)n1 [dasatinib]
# Method in brief: as §1
# [3] = compound: Cc1ncc(-c2ccnc(Nc3ccc(S(C)(=O)=O)cc3)n2)n1C(C)C
# Method in brief: as §1
# [4] = compound: Cn1cc(-c2ccc3c(c2)CCN3C(=O)Cc2cccc(C(F)(F)F)c2)c2c(N)ncnc21
# Method in brief: as §1
# [5] = compound: Cn1cc(-c2ccc3nnc(C(F)(F)c4ccc5ncccc5c4)n3n2)cn1
# Method in brief: as §1
# tipifarnib = compound: Cn1cncc1[C@@](N)(c1ccc(Cl)cc1)c1ccc2c(c1)c(-c1cccc(Cl)c1)cc(=O)n2C [tipifarnib]
# Method in brief: as §1
# mubritinib = compound: FC(F)(F)c1ccc(/C=C/c2nc(COc3ccc(CCCCn4ccnn4)cc3)co2)cc1 [mubritinib]
# Method in brief: as §1
# [6] = compound: NC(=O)Nc1cc(-c2cccc(F)c2)sc1C(=O)N[C@H]1CCCNC1
# Method in brief: as §1
# [7] = compound: NC(=O)c1cnc(N[C@@H]2CCCC[C@@H]2N)nc1Nc1cccc(-n2nccn2)c1
# Method in brief: as §1
# [8] = compound: NC1(c2ccc(-c3nc4ccn5c(=O)[nH]nc5c4cc3-c3ccccc3)cc2)CCC1
# Method in brief: as §1
# [9] = compound: NCC(=O)Nc1ccc(-n2nc(C(F)(F)F)cc2-c2ccc3c(ccc4ccccc43)c2)cc1
# Method in brief: as §1
# entinostat = compound: Nc1ccccc1NC(=O)c1ccc(CNC(=O)OCc2cccnc2)cc1 [entinostat]
# Method in brief: as §1
# vorinostat = compound: O=C(CCCCCCC(=O)Nc1ccccc1)NO [vorinostat]
# Method in brief: as §1
# citarinostat = compound: O=C(CCCCCCNC(=O)c1cnc(N(c2ccccc2)c2ccccc2Cl)nc1)NO [citarinostat]
# Method in brief: as §1
# silmitasertib = compound: O=C(O)c1ccc2c(c1)nc(Nc1cccc(Cl)c1)c1ccncc12 [silmitasertib]
# Method in brief: as §1
# [10] = compound: O=C1NC(=O)C(c2cnc3ccccn23)=C1c1cn2c3c(cc(F)cc13)CN(C(=O)N1CCCCC1)CC2
# Method in brief: as §1
# [11] = compound: c1cc(OCCN2CCCCC2)cc(-c2n[nH]c3ccc(-c4nnc[nH]4)cc23)c1
# Method in brief: as §1
# Chain of UniProt P50402 (P50402 whole entry, looked up): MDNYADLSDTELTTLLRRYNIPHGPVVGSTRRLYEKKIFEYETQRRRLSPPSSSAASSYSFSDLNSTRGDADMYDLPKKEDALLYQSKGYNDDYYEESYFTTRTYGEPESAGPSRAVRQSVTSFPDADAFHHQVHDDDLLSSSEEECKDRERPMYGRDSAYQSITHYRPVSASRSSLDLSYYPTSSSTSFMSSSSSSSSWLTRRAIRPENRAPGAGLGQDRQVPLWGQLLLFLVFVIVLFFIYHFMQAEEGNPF
# Chain of UniProt Q7Z2Z2 (Q7Z2Z2 whole entry, looked up): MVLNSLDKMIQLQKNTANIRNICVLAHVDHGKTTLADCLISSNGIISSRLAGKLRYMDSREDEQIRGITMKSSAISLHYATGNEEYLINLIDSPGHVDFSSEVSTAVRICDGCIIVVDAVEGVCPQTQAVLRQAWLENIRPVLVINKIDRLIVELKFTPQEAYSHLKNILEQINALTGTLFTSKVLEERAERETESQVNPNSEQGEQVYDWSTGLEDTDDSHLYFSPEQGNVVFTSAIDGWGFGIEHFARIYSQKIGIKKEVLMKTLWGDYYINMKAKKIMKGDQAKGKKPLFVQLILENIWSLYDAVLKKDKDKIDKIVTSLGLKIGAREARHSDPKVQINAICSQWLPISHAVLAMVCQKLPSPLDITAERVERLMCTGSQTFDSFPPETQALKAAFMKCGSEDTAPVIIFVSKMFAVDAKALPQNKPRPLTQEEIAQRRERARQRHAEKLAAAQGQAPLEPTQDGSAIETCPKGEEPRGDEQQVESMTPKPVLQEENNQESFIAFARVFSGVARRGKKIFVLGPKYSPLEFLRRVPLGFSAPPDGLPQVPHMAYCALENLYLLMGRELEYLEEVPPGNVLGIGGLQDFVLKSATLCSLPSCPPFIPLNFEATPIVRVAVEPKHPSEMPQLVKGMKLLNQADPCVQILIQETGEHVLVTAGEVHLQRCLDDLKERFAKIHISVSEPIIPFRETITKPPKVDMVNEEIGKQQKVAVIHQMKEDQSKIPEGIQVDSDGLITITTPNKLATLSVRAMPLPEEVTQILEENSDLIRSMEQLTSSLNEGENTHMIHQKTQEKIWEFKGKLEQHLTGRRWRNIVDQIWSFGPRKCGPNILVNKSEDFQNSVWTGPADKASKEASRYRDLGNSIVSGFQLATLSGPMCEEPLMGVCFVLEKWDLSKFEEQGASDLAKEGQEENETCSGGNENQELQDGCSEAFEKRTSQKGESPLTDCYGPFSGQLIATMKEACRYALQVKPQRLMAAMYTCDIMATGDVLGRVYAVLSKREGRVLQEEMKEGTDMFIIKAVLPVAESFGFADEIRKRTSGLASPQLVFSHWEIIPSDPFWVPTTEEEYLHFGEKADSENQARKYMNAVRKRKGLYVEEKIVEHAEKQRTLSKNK
# Chain of UniProt Q13011 (Q13011 whole entry, looked up): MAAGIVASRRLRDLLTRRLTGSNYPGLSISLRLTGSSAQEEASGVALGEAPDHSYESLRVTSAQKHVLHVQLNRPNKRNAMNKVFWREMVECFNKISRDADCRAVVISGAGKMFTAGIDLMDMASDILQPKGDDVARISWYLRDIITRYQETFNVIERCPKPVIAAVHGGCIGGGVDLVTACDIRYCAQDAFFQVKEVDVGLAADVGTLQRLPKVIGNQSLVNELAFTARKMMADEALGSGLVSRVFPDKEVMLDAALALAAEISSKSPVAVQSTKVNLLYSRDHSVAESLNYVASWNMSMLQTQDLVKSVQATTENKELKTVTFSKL
# Chain of UniProt Q9H2P9 (Q9H2P9 whole entry, looked up): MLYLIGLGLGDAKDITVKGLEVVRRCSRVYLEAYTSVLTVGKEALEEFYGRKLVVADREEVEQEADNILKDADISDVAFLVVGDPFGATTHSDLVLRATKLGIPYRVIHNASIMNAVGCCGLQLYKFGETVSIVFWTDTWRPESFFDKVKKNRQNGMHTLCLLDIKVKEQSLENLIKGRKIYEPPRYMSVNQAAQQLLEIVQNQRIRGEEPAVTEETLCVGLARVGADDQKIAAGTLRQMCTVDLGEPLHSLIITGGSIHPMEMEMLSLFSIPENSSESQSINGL
# Chain of UniProt Q7L576 (Q7L576 whole entry, looked up): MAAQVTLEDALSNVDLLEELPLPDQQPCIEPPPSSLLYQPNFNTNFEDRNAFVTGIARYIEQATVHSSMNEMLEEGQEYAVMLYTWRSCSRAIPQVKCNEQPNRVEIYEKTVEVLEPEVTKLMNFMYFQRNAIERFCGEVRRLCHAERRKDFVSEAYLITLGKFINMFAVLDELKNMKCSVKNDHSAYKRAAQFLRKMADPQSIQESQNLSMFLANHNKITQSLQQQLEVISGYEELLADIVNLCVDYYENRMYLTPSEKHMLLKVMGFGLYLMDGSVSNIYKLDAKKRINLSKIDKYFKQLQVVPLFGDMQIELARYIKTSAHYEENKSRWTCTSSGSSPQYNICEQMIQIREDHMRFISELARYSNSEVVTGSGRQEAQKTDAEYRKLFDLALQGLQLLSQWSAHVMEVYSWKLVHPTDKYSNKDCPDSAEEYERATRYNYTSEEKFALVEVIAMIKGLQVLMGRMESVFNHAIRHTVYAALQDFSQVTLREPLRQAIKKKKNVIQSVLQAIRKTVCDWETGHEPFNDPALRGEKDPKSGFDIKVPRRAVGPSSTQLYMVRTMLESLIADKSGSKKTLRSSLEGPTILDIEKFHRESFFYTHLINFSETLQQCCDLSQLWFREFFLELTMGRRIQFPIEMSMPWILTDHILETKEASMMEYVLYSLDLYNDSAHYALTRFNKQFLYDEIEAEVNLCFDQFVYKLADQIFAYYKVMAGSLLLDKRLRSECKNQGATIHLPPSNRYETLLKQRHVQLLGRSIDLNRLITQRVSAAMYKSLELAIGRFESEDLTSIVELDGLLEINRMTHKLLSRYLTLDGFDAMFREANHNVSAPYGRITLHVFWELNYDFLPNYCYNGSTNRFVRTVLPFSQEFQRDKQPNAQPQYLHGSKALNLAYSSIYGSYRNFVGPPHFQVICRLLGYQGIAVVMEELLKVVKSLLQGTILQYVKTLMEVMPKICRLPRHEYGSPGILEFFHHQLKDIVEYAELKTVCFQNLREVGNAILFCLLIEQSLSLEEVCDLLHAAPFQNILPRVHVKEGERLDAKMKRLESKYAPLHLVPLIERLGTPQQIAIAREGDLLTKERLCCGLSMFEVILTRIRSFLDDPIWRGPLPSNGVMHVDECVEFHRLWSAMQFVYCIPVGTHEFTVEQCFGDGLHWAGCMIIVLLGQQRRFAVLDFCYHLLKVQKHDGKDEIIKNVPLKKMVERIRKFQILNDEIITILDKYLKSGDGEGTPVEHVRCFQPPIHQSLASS
# Chain of UniProt Q6P2E9 (Q6P2E9 whole entry, looked up): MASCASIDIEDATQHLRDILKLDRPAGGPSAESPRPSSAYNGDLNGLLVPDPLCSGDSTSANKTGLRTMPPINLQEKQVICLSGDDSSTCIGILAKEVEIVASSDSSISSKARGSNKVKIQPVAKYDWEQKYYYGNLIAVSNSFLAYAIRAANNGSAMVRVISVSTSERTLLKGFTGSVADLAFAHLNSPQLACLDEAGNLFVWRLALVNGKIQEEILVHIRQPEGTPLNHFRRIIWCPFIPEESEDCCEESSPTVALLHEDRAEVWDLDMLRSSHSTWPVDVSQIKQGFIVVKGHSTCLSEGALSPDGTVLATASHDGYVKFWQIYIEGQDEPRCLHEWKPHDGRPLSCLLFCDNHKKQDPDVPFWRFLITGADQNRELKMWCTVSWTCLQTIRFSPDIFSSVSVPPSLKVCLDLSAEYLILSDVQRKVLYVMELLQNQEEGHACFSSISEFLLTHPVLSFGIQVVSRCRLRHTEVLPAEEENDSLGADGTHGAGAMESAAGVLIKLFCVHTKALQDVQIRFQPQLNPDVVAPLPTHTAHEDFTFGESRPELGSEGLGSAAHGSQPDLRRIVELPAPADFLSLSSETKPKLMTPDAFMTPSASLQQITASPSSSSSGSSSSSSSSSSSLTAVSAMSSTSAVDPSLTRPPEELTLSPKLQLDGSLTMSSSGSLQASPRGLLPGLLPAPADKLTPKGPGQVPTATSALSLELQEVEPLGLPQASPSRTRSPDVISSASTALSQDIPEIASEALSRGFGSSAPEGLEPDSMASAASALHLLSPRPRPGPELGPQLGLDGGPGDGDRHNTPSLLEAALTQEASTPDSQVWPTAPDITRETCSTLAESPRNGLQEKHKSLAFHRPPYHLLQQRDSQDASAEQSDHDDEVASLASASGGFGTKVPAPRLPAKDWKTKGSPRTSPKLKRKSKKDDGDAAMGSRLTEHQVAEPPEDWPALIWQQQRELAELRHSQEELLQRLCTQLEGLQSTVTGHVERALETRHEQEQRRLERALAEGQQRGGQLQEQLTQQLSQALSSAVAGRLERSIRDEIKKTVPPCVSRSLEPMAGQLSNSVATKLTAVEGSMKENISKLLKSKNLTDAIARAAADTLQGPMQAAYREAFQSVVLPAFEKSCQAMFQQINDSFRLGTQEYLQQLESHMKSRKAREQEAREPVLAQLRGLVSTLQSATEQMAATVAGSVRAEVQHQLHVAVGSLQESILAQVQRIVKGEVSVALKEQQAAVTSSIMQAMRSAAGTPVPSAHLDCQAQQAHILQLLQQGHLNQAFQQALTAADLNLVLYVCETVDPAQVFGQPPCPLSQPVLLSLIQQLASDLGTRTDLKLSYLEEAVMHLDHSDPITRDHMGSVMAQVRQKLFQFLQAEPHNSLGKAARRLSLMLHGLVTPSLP
# Chain of UniProt Q9BW60 (Q9BW60 whole entry, looked up): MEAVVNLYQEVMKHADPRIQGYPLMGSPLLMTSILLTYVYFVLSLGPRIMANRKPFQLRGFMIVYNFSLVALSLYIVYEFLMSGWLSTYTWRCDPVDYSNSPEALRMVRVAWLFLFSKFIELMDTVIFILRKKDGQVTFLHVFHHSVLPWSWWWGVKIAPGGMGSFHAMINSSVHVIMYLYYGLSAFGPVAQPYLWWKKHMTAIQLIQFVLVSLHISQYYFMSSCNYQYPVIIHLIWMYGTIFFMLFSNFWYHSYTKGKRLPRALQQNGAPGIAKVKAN
Target,log2 fold change (bafetinib),log2 fold change [1],log2 fold change (nilotinib),log2 fold change [2],log2 fold change (dasatinib),log2 fold change [3],log2 fold change [4],log2 fold change [5],log2 fold change (tipifarnib),log2 fold change (mubritinib),log2 fold change [6],log2 fold change [7],log2 fold change [8],log2 fold change [9],log2 fold change (entinostat),log2 fold change (vorinostat),log2 fold change (citarinostat),log2 fold change (silmitasertib),log2 fold change [10],log2 fold change [11]
DCTPP1 (UniProt Q9H773),-0.053,0.105,0.008,-0.013,0.068,-0.025,0.073,0.029,0.074,0.047,-0.051,0.117,-0.014,0.028,0.062,-0.093,0.005,-0.003,-0.001,0.008
CUTA isoform 2 (UniProt O60888),-0.148,0.1,0.016,0.016,0,-0.01,0.07,0.09,0.123,0.028,-0.022,0.153,0.013,0.063,0.019,-0.005,0.113,-0.031,-0.132,-0.046
EFL1 (UniProt Q7Z2Z2),-0.043,-0.014,-0.147,-0.052,-0.077,0.003,0.021,0.028,-0.026,-0.109,0.001,-0.023,-0.106,-0.026,0.025,0.071,0.047,0.017,-0.025,-0.023
EDC4 (UniProt Q6P2E9),0.006,0,0.013,-0.077,-0.018,-0.119,-0.046,-0.031,-0.038,-0.019,-0.06,-0.024,-0.026,-0.082,0.026,-0.023,0.035,-0.05,-0.066,-0.253 (active)
DPH5 isoform 5 (UniProt Q9H2P9),0.025,0.037,0.013,-0.023,0.253 (active),0.003,0.085,0.006,-0.121,0.049,-0.036,-0.005,0.209,-0.003,-0.018,-0.009,0.017,-0.008,0.109,0.038
CTSH (UniProt P09668),-0.071,-0.034,0.166,0.03,0.084,-0.041,0.055,0.056,0.09,-0.063,0.012,0.029,0.032,0.04,-0.002,-0.01,-0.02,0.005,0.022,0.197
ELOVL1 (UniProt Q9BW60),-0.245,0.12,-0.126,0.024,-0.041,-0.011,0.139,-0.097,-0.093,0.011,0.017,-0.191,-0.087,-0.055,0.05,0.321,-0.006,-0.046,0.002,0.035
DTWD2 (UniProt Q8NBA8),-0.023,-0.008,0.065,-0.019,0.126,0.022,0.215,0.096,-0.071,-0.087,0.284,-0.03,-0.058,0.068,-0.079,0,0.152,0.089,0.26,-0.123
DNAJC1 (UniProt Q96KC8),-0.185,-0.026,-0.035,0.016,-0.064,0.002,0.028,0.047,0.039,0.041,0.013,-0.055,-0.082,-0.08,0.042,0.106,0.017,0.01,-0.016,-0.083
CUEDC2 (UniProt Q9H467),-0.072,0.003,-0.006,-0.045,0.049,-0.055,0.02,-0.009,0.028,0.042,0,-0.105,-0.043,-0.056,-0.009,-0.039,0.096,0.008,-0.055,0.002
ECH1 (UniProt Q13011),0.318,-0.003,-0.024,0.013,0.249,-0.033,0.134,0.039,-0.056,-0.011,0,-0.101,0.295,-0.078,-0.025,-0.015,0.002,-0.072,-0.076,0.038
CYFIP1 (UniProt Q7L576),-0.064,0.002,-0.015,-0.064,-0.05,-0.024,0.049,-0.006,-0.011,0.022,-0.088,-0.029,-0.143,0.003,0.02,-0.025,0.031,0.009,-0.039,-0.064
DHRS7B (UniProt Q6IAN0),0.001,0.213,0.114,0.01,-0.066,0.056,0.047,-0.113,0.008,-0.023,-0.099,0.083,-0.012,0.117,-0.014,0.16,0.01,-0.05,-0.113,0.077
EMD (UniProt P50402),-0.167,-0.081,0.074,-0.071,-0.017,-0.045,-0.005,-0.098,0.087,0.031,-0.012,-0.064,-0.068,-0.041,-0.031,-0.017,-0.076,0.054,-0.084,-0.141
DCAF13 (UniProt Q9NV06),0.178,0,0.006,0.102,0.077,-0.05,-0.249,-0.173,0.193,-0.106,-0.004,0.049,0.196,0.077,-0.058,0.004,-0.044,0.108,0.054,-0.077
EPHX2 (UniProt P34913),0.131,-0.097,0.152,-0.029,-0.041,0.073,0.051,0.016,0.065,0.11,-0.148,-0.05,-0.016,-0.015,0.045,0.113,0.025,0.003,-0.025,-0.037
